The full list was thinned out, with hits kept by preference.
Pf Dd2 growth = blocks in vitro growth of P. falciparum Dd2. Potency, µM (highest dose often 28.9 µM), for the others: top-dose activity, negative = inhibition, hits mostly inhibitors. P. falciparum Dd2 growth, SYBR Green, 72 h. 4.3% of 120,000 active; active = well fitted inhibition curve with a large enough effect;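 note: plate controls were DMSO vehicle for no effect and reference drug for full effect; nearly all actives have a fitted effect of over 65% in size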
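Readout: SYBR Green fluorescence, 485 nm excitation, 535 nm emission, after ~16 h lysis at 37C. Before that, Dd2-infected red cells (2.5% hematocrit) grew 72 h with compound, 29 uM top final concentration.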
An asterisk follows results filed as active; i = inactive; [ ] = another dose, or the depositor's remark. Potency is the fitted concentration of half-maximal effect.

SMILES	Pf Dd2 growth
Cc1ccc(NC(=O)NC[C@H]2O[C@@H](CC(=O)NCCN(C)C)[C@H](O)[C@@H]2O)cc1	-19%[44.1 µM]
O=C1NCCN2CC3(CCN(S(=O)(=O)c4cccc(F)c4)CC3)CC12 (centres undefined)	-8%
O=C(NCC1CC1)c1cccc(OC2CN(C3CCSCC3)C2)c1	-9%
CC(C)NC(=O)C[C@@H]1CCNC[C@@H]1Cc1cc(-c2ccc(C(C)(C)C)cc2)on1	7.1µM*
O=C(NCc1ccccc1)c1cnc2n1CCN(CCCc1ccccc1)CC2	21%[44.1 µM]
C[C@H]1CCCN1C(=O)c1nnc(COc2ccc(C#N)cc2)n1-c1cccnc1	-19%[44.1 µM]
CCN(Cc1ccccc1)C(=O)c1cc2c(N3CCCC3)nc(C)cn2n1	i
O=c1ncn(Cc2ccccc2)c2ccc(-c3ccc(O)c(F)c3)nc12	i
CN1C[C@H](NCc2cccc(Cl)c2)CCC[C@@H](C(=O)N(C)Cc2cccnc2)CC1=O	12%
CCOC(=O)CCNC(=O)N1CCC(C(=O)N2CCCCCCNC(=O)CC2)CC1	40%
O=C(CCC1CCN(C(=O)c2ccccc2F)CC1)NC1CC1	-15%
CSc1cccc(N2C(=O)[C@@H]3C[C@@H](NC(=O)c4cccn4C)CCN3C2=O)c1	10µM*
CCn1cc(C(=O)NCc2ccccc2Cl)c(=O)c2cc(S(=O)(=O)N3CCc4ccccc4C3)ccc21	10µM*
COc1cccc(CNC(=O)[C@@H]2C[C@@H](O)CN2C2CCN(C(=O)CCn3nc(C)cc3C)CC2)c1	i
O=C(c1cc(F)ccc1F)N1CCCC(n2cc(-c3nc(-c4ccccc4)no3)nn2)C1 (centres undefined)	46%
O=C(c1ccccc1)N1CCC2(CC(c3cccc(C(F)(F)F)c3)=NO2)C1 (centres undefined)	-9%
COc1ccc(C(=O)Nc2ccc(-c3noc([C@@H]4CCCN4Cc4ccco4)n3)cn2)cc1	-1%
CCC1COCCN1Cc1cn(-c2ccccc2)nc1-c1ccc(OC)cc1F (centres undefined)	13µM*
Cc1nc2c(c(-c3ccc(O)cc3)n1)CN(Cc1ccsc1)CCC2	i
COCc1nc(CCNC(=O)C2CCC2)no1	83%
CCC(=O)Nc1ccc2nc(SCCOc3ccccc3)sc2c1	i
COc1cc(OC(F)(F)F)ccc1C(=O)NCc1nnc2n1C(C(=O)O)CC2 (centres undefined)	47%
COc1ccc(C(=O)N2CCN(Cc3cn(-c4ccccc4)nn3)CC2)cc1	i
Cn1c2c(c3ccccc31)CN(C(=O)Nc1ccccc1F)CC2	11µM*
O=C(Nc1ccc2c(c1)C(=O)N1CCC[C@H]1C(=O)N2)c1n[nH]c2c1CCC2	i
SMILES	Pf Dd2 growth
Cc1noc(-c2cccn3c(CNC(=O)c4cccc(F)c4)nnc23)n1	i
Cc1nc(C)c(C(=O)NCc2cccnc2N(C)C2CCCCC2)s1	-26%
Cc1ccc(Cl)cc1NC(=O)c1sc2nc(C)c(C)c(C)c2c1N	8%
COc1ncccc1-c1cccc(CCOc2cnc3c(ccn3CC(=O)O)c2)c1	i
COc1ccc(-c2noc(C(=O)O)c2[C@@H](C)NC(=O)Nc2ccccc2)cc1	13%[44.1 µM]
O=C(N[C@@H](CO)c1ccccc1)c1cc(COc2cccc(F)c2)[nH]n1	-10%
O=C(C1CCCC1)N1CC2(CCN(Cc3ccc(Cl)cc3)C2)Cc2ccccc21 (centres undefined)	14µM*
O=C(O)c1ccc2c(c1)n(Cc1ccccc1)c(=O)c1ccnn12	-16%
OCC1CN(C2CCC2)CC12CCN(Cc1ccc[nH]1)CC2 (centres undefined)	-10%
O=C(c1cccc(-c2ncc[nH]2)c1)N1CCCC(O)(CN2CCCC2)C1 (centres undefined)	10%
COc1ccc(N2CCN(Cc3cc(=O)oc4ccc(OC)cc34)CC2)cc1	-13%
Cc1ccc(S(=O)(=O)N(C)Cc2cccc(C(F)(F)F)c2)cc1	-21%
c1cc(OC2CCCCC2)ncc1-c1noc([C@@H]2CCCN2C2CCOCC2)n1	11µM*
COc1ccccc1NC(=O)N1C[C@@H](F)C[C@H]1C(=O)N1CCc2ccccc2C1	8.9µM*
COc1ccccc1C(=O)NCCC1CCN(C(=O)Nc2ccccc2F)CC1	1%
CC1Oc2ccc(NC(=O)C3CCCC3)cc2CN(Cc2ccc(F)cc2)C1=O (centres undefined)	i
Cn1cccc1CN1CCC(C2CCN(S(C)(=O)=O)CC2)C1 (centres undefined)	i
Cc1c(C(=O)Nc2ccc(Br)cc2F)oc2ccc(S(=O)(=O)N3CCC4(CC3)OCCO4)cc12	13µM*
CN(C)CCNC(=O)c1cc2n(n1)CCCN(C(=O)[C@@H]1CCCN1)C2	-17%
Cc1noc(C)c1S(=O)(=O)N1CC(n2cc(C(=O)NCc3ccncc3)nn2)C1	9%
CCOC(=O)CCNC(=O)N1CCc2c(nc(-c3ccc(F)cc3)[nH]c2=O)C1	-21%
CN1CCCCCCN(C(=O)NCCc2ccccc2)[C@H]2CCC[C@H]2C1=O	-8%
CC(=O)N1CCCC1c1nc2ccccc2n1Cc1cc(C)ccc1C (centres undefined)	-2%
O=C(NC[C@H]1O[C@@H](CO)[C@@H](O)[C@H]1N1CCN(c2cccc(C(F)(F)F)c2)CC1)Nc1ccc(F)cc1F	i
CCc1ccccc1NC(=O)C1CCC(CNS(=O)(=O)c2ccc3c(c2)CC(C)N3C(C)=O)CC1 (centres undefined)	-27%
SMILES	Pf Dd2 growth
COC[C@@H]1CN(C(=O)COc2ccc(F)cc2)C[C@H]1c1ccccn1	-17%
O=c1[nH]nc2n1CCN(Cc1ccc(F)c(Br)c1)CC2	i
COc1ccc(Cl)cc1NC(=O)c1c(NCc2ccc(C)o2)sc2c1CCCCC2	14µM*
Cc1cnn(C2(C(=O)O)CCN(C(=O)c3ncoc3C)CC2)c1	-6%
CC(=O)Nc1ccc(-c2ccc(=O)n3c2[C@@H]2C[C@@H](CN(S(=O)(=O)c4ccccc4)C2)C3)cc1	i
Cc1cc(=O)[nH]c(NCCNC(=O)C2CCC(=O)N(C3CCCCCC3)C2)n1 (centres undefined)	3%
COc1cc(CNC(=O)c2cc3cn(C(C)C)cc3s2)cc(OC)c1	13µM*
CC(C)c1ccc(CC(=O)N2CCCc3ncc(C(=O)Nc4ccccn4)cc32)cc1	7.9µM*
CO[C@H]1C(=O)N(C2CCN(Cc3ccc(C)s3)CC2)[C@H]1c1ccncc1	i
CC(C)=CCN1CCNC(=O)C1CC(=O)O (centres undefined)	-4%
CCC1=C(C(=O)OC)C(c2ccccc2C)N2C(CC(=O)NCC3CC3)=CSC2=N1 (centres undefined)	-13%
COc1ccc(NC(=O)CCNS(=O)(=O)c2cccc3nsnc23)cc1	10%
COc1ccc(-c2noc([C@@H]3C[C@H](NCc4ccc(S(C)(=O)=O)cc4)CN3C)n2)cc1	-13%
CCC(=O)Nc1ccc2nc(SCc3ccccc3)sc2c1	-28%
CCOc1cccc(CC(=O)N2CCc3c([nH]c4ccccc34)C2c2ccc(SC)cc2)c1OCC (centres undefined)	7.9µM*

Screening data from PubChem.
